Sampled rows, rich in hits. Any-hit rate of the full collection: about 5.8%.
KB-V1 MDR tox = KB-V1 MDR subline cytotoxicity; KB-V1 MDR cells viability, CellTiter-Glo, 72 h; Potency, µM (series often up to 46.1 µM), actives largely listed as cytotoxic; 400,000 compounds, 3.4% hits; further: on the % scale 0 is the no-effect control and ±100 the full control effect; nearly all actives have a fitted effect of over 60% in size
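Drug-selected KB-V1 cells, grown in DMEM lacking phenol red with 10% FBS, receive compound titrations; after three days at 37 degrees C, surviving cell ATP is quantified by CellTiter-Glo luminescence and responses normalized and curve-fitted.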
MCF10A rereplic = induces DNA re-replication in MCF 10a normal breast cells; Potency, µM (top dose mostly 46.1 µM), without a hit: at the highest dose activity, positive = re-replication, usual class: activators; AID 624296; MCF 10A DNA re-replication, Hoechst nuclear intensity, 48 h; 350,000 compounds, 2.9% hits; further: % of control where 0% means no effect; nearly all actives have a fitted effect of over 50% in size
KB-3-1 cytotox = KB-3-1 parental cell cytotoxicity; Potency, µM (top dose mostly 46.1 µM), actives largely listed as cytotoxic; 400,000 compounds, 1.4% hits; KB-3-1 viability, CellTiter-Glo ATP luminescence, 72 h; further: on the % scale 0 is the no-effect control and ±100 the full control effect; nearly all actives have a fitted effect of over 60% in size
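Cytotoxicity measured as CellTiter-Glo luminescence after 72 h at 37 C. Compound titrations were pinned onto drug-naive KB-3-1 parental adenocarcinoma cells grown in DMEM with 10% FBS, and normalized data fitted to concentration-response curves.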
ALOX12 inh = ALOX12 (human) lipoxygenase inhibition | P18054 | purified 12hLO, xylenol orange hydroperoxide absorbance | Potency, µM (series often up to 108 µM), without a hit: at the highest dose activity change, negative = inhibition, most hits filed as inhibitors | 580,000 compounds, 1.1% hits | AID 1671190; further: on the % scale 0 is the no-effect control and ±100 the full control effect
Target sequence (P18054 whole entry, looked up): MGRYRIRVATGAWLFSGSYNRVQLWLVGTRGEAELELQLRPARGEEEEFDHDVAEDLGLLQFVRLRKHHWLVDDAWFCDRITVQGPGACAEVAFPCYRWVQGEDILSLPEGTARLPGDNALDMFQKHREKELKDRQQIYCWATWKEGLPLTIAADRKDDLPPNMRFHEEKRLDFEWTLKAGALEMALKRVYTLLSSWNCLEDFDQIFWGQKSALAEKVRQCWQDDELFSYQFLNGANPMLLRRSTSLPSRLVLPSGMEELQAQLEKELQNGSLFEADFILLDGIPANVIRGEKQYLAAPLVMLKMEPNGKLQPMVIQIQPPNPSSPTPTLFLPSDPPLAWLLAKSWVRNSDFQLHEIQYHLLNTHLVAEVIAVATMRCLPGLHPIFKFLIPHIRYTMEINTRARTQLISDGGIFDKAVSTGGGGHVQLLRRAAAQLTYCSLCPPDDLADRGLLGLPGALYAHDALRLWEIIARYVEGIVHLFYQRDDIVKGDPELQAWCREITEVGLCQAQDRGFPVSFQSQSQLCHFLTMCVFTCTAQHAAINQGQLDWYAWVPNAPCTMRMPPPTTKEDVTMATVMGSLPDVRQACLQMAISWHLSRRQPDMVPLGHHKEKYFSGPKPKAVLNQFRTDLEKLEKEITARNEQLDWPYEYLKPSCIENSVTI
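Purified human 12hLO at 150 nM in 25 mM Hepes, 0.01% Triton X-100, pH 7.0, preincubated 15 min at room temperature with compound. Reaction started with 40 uM arachidonic acid, 30 min at room temperature. Hydroperoxide measured by Fe-xylenol orange, 573/405 nm absorbance ratio.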
SW480 rerep = induces DNA re-replication in SW480 colon adenocarcinoma cells. SW480 DNA re-replication, Hoechst DNA content imaging, 48 h. Potency, µM (titrated, usually from 46.1 µM), for inactives: at the highest dose re-replication activation, usual class: activators. 340,000 compounds, 1.8% hits. AID 624297; further: % of control where 0% means no effect; nearly all actives have a fitted effect of over 55% in size
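Compounds, transferred as 23 nL by pin tool, were incubated with cells for 48 hr; DNA content per nucleus was then quantified by Hoechst staining and fluorescence plate imaging.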
PINK1 expr mod = PINK1 expression modulation | PINK1 immunofluorescence, high-content cytometry, 24 h | 410,000 compounds, 0.2% hits | Potency, µM (highest dose often 76.6 µM), for inactives: at the top dose activation (PINK1 increase), actives largely listed as activators; active means well fitted activation curve with a large enough effect; inconclusive means small, poorly fitted or top-dose-only effect; cell line not stated here; further: % of control where 0% means no effect; nearly all actives have a fitted effect of over 65% in size
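PINK1 protein level read as immunofluorescence by microplate cytometer in a fixed, stained stable cell line after 24 h exposure to five compound concentrations, with CCCP as control.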
* hit, by the source's call; [ ] = another dose, or the depositor's remark. Unless noted, the call rests on the fitted dose curve; in most records, active means well fitted curve in the direction sought with a large enough effect; inconclusive means small, poorly fitted or top-dose-only effect, or another doubt; inactive means no such curve, though single readings can be large; an effect the other way counts as inactive or inconclusive. Potency means the concentration at half of the fitted maximal effect.

For OC(CNCCc1ccc(C(F)(F)F)cc1)COc1ccc2ccccc2c1 (centres undefined) the results were KB-V1 MDR tox inconclusive, MCF10A rereplic 5.8µM*, KB-3-1 cytotox inconclusive, ALOX12 inh inconclusive, SW480 rerep inconclusive and PINK1 expr mod -6.0%.
COCCNC(=S)N/N=C/c1cc(OC)c(OC)cc1OC was read as ALOX12 inh 19.1%.
CCc1n[nH]c(=S)n1/N=C/c1ccc(-c2ccc(Br)cc2)o1 was read as KB-V1 MDR tox inactive, MCF10A rereplic 18.4µM*, KB-3-1 cytotox inactive, ALOX12 inh inconclusive, SW480 rerep -1.2% and PINK1 expr mod 5.5%.
For COc1cccc(-c2nc3cc(NC(=O)c4ccc(C)c([N+](=O)[O-])c4)ccc3o2)c1 the results were ALOX12 inh 44.7µM*.
`COCC(C)NC(C(=O)Nc1ccc(Cl)c([N+](=O)[O-])c1)c1ccccc1` (centres undefined) gave KB-V1 MDR tox 16.4µM*, MCF10A rereplic -2.6%, KB-3-1 cytotox inactive, ALOX12 inh inconclusive, SW480 rerep -24.2% and PINK1 expr mod 8.2%.
For Cc1cccc(C)c1-n1c(C)cc(/C=N/NC(N)=S)c1C the results were KB-V1 MDR tox inconclusive, MCF10A rereplic inconclusive, KB-3-1 cytotox inconclusive, ALOX12 inh 0.0%, SW480 rerep -5.2% and PINK1 expr mod 3.0%.
Cn1nnnc1Sc1ncnc2scc(-c3ccc(C(F)(F)F)cc3)c12 was read as KB-V1 MDR tox 18.4µM*, MCF10A rereplic 2.06µM*, KB-3-1 cytotox inconclusive, ALOX12 inh -10.0%, SW480 rerep 6.3% and PINK1 expr mod -0.9%.
Screening COc1cccc(NC(=S)N/N=C2\CC3CCC2(C)C3(C)C)c1 (centres undefined) returned KB-V1 MDR tox inactive, MCF10A rereplic inconclusive, KB-3-1 cytotox inactive, ALOX12 inh 35.5µM*, SW480 rerep inconclusive and PINK1 expr mod 11.3%.
For Cc1oc(-c2cccs2)nc1C(=O)N1CCOCC1 the results were ALOX12 inh -2.3%.
Screening Cc1cccc(NC(=O)Cn2cnc3c(oc4ccccc43)c2=O)c1C returned KB-V1 MDR tox inactive, MCF10A rereplic 1.8%, KB-3-1 cytotox inactive, ALOX12 inh 0.0%, SW480 rerep -3.6% and PINK1 expr mod 5.4%.
Screening Cc1ccc(OCC(=O)N/N=C/c2ccccc2)c([N+](=O)[O-])c1 returned KB-V1 MDR tox inactive, MCF10A rereplic inconclusive, KB-3-1 cytotox inactive, ALOX12 inh -6.7%, SW480 rerep -5.4% and PINK1 expr mod 1.6%.
For CCCNC(=O)C(C)Sc1nc2ccc(F)cc2c(=O)[nH]1 (centres undefined) the results were ALOX12 inh 11.8%.
Screening Cc1ccc(-c2nc(Cn3cnc(C#N)n3)co2)cc1 returned ALOX12 inh -6.4%.
For CCOC(=O)Cc1csc(NC(=O)CCc2ccc(S(=O)(=O)N3CCOCC3)cc2)n1 the results were KB-V1 MDR tox inactive, MCF10A rereplic inconclusive, KB-3-1 cytotox inactive, ALOX12 inh -21.4%, SW480 rerep 23.1µM* and PINK1 expr mod 0.7%[38.3 µM].
Screening COc1ccccc1NCC(=O)NNC(=O)COc1ccc2ccccc2c1 returned ALOX12 inh 1.6%.
`COc1ccc(-c2c(-c3ccc(OCC(=O)NN)cc3O)n[nH]c2C(F)(F)F)cc1` gave KB-V1 MDR tox inactive, MCF10A rereplic 23.1µM*, KB-3-1 cytotox inactive, ALOX12 inh inconclusive, SW480 rerep inconclusive and PINK1 expr mod 3.3%.
CSC(=S)NN=C(C)c1cccc(C)n1 was read as KB-V1 MDR tox inconclusive, MCF10A rereplic inconclusive, KB-3-1 cytotox inconclusive, ALOX12 inh -11.0%, SW480 rerep 0.366µM* and PINK1 expr mod -3.9%.
COc1cc(/C=C(/C#N)C(=O)c2cccc(C)c2)cc(Cl)c1O was read as ALOX12 inh 82.4%.
Screening CC(C)OC(=O)/C(=C/c1ccc(Br)cc1)NC(=O)c1ccco1 returned KB-V1 MDR tox 16.4µM*, MCF10A rereplic 2.6%, KB-3-1 cytotox inactive, ALOX12 inh 7.4%, SW480 rerep -61.1% and PINK1 expr mod 0.4%.
For CC(C)(C)c1cc(-c2ccccc2)c2cc([N+](=O)[O-])ccc2n1 the results were ALOX12 inh 18.9%.
`COC(=O)[C@@]1(Cc2ccc(F)cc2)[C@H]2c3cc(C(=O)N(C)C)n(Cc4ccsc4Br)c3C[C@H]2CN1C(=O)c1ccccc1` gave KB-V1 MDR tox 20.6µM*, KB-3-1 cytotox inconclusive, ALOX12 inh -14.0% and PINK1 expr mod 2.9%.
`Cn1nnnc1Sc1ncnc2scc(-c3cc4ccccc4o3)c12` gave KB-V1 MDR tox inconclusive, MCF10A rereplic inconclusive, KB-3-1 cytotox inconclusive, ALOX12 inh -9.9%, SW480 rerep inconclusive and PINK1 expr mod -2.2%.
`N#Cc1c(N)[nH]c2ccc(Sc3ccccc3)cc12` gave KB-V1 MDR tox 3.26µM*, MCF10A rereplic 0.92µM*, KB-3-1 cytotox 2.31µM*, ALOX12 inh inconclusive, SW480 rerep 4.11µM* and PINK1 expr mod -3.6%.
`CCCC(=O)Nc1oc2c(C)cccc2c(=O)c1-c1ccccc1` gave ALOX12 inh 30.9%.
Cc1ccc2c(c1)cc(C(=O)NCCc1ccccc1)n2C was read as ALOX12 inh -29.7%.
Screening CCn1c(/C=C/c2cc[n+](C)cc2)nc2ccccc21 returned KB-V1 MDR tox inconclusive, MCF10A rereplic 0.3%, KB-3-1 cytotox inactive, ALOX12 inh 11.2µM*, SW480 rerep inconclusive and PINK1 expr mod -1.9%.
Screening Cc1ccc2c(CSc3nnc4ccccn34)cc(=O)oc2c1C returned KB-V1 MDR tox 16.4µM*, MCF10A rereplic -1.2%, KB-3-1 cytotox inactive, ALOX12 inh 7.5%, SW480 rerep -13.3% and PINK1 expr mod -0.2%.
`O=C(C1COc2ccccc2O1)N1CCN(S(=O)(=O)c2ccccc2)CC1` (centres undefined) gave KB-V1 MDR tox inconclusive, MCF10A rereplic 1.9%, KB-3-1 cytotox inactive, ALOX12 inh 11.3%, SW480 rerep -0.4% and PINK1 expr mod -0.5%.
For c1ccc2c(N3CCOCC3)nc(-c3ccncc3)nc2c1 the results were KB-V1 MDR tox 13µM*, MCF10A rereplic 22.1%, KB-3-1 cytotox inconclusive, ALOX12 inh 61.7%, SW480 rerep 7.3% and PINK1 expr mod -5.3%.
`COC(=O)c1c(NC(=O)c2ccccc2)sc(C(N)=O)c1C` gave KB-V1 MDR tox inactive, MCF10A rereplic 2.8%, KB-3-1 cytotox inconclusive, ALOX12 inh 87.8%, SW480 rerep 4.0% and PINK1 expr mod inconclusive.
